# Measurements taken from PubChem BioAssay (Tox21).
# “And” between values parts separate entries of the source, which are not always exact repeats. Equal values may be shown once. Results filed as inconclusive are left out. Where a call stands in place of a potency, no number is given. The source made the active and inactive calls. Unless noted, calls follow the shape of the dose curve; as a rule, active = well fitted curve in the direction sought with a large enough effect in the repeat runs; inconclusive = weak or mixed curves; inactive = no such curve, though single readings can be large; an effect the other way counts as inactive or inconclusive.
# Columns and labels:
# [1] = biological target: Luciferin 4-monooxygenase (Photinus pyralis) (UniProt P08659); test: qHTS assay to identify small molecule inhibitors of firefly luciferase (AID 1224835); also: nearly all actives have a fitted effect of over 25% in size; also: potency is read from the fitted curve at half-maximal effect
# Procedure, shortened: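 Inhibition of purified Photinus luciferase is measured by luminescence. Substrate levels (D-luciferin, ATP) sit at their KM values. Each compound is tested in a concentration series.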
# [2] = qHTS assay to identify small molecule agonists of the constitutive androstane receptor (CAR) signaling pathway - cell viability counter screen (AID 1224836); also: nearly all actives have a fitted effect of over 45% in size
# Procedure, shortened: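 HepG2 cells stably carrying hCAR and a CYP2B6-2.2kb reporter; 15-concentration compounds plus PK11195 (final 0.75 uM), 23 hr at 37 C/5% CO2. Viability read by CellTiter-Fluor fluorescence.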
# [3] = qHTS assay to identify small molecule antagonists of the constitutive androstane receptor (CAR) signaling pathway - cell viability counter screen (AID 1224837); also: nearly all actives have a fitted effect of over 45% in size
# Procedure, shortened: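 Fluorescence from CellTiter-Fluor served as the viability signal. Human hepatoma HepG2 cells stably bearing hCAR and CYP2B6-2.2kb received compound plus CITCO (50 nM final) for 23 hr.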
# [4] = qHTS assay to identify small molecule antagonists of the estrogen related receptor signaling pathway with the pleiotropic PPARgamma coactivator (PGC) from Tox21 10K library - cell viability counter screen (AID 1224840; active = well fitted cell-killing curve with a large enough effect in the repeat runs, not every such curve was filed as active; also: nearly all actives have a fitted effect of over 40% in size)
# Procedure, shortened: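 Compounds in DMSO, alongside positive and negative controls, were pinned onto PGC/ERR cells (2,000 per well). Exposure lasted 17.5 hours at 37 C, followed by a 30-minute CellTiter-Fluor incubation and fluorescence reading.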
# [5] = qHTS assay to identify small molecule antagonists of the estrogen related receptor signaling pathway with the pleiotropic PPARgamma coactivator (PGC) from Tox21 10K library (AID 1224841; call rule not given here; also: actives are mostly falling curves and most rising ones were filed inactive; nearly all actives have a fitted effect of over 50% in size)
# Procedure, shortened: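 Compound exposure ran 18 hours at 37 C in PGC/ERR cells (2,000/well) that had first rested 6 hours in a 37 C/5% CO2 incubator. Luciferase activity was then detected with One-Glo after a 30-minute room-temperature step.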
# [6] = qHTS assay to identify small molecule agonists of the estrogen related receptor signaling pathway with the pleiotropic PPARgamma coactivator (PGC) from Tox21 10K library (AID 1224842); also: nearly all actives have a fitted effect of over 15% in size
# Procedure, shortened: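 Luminescence from One-Glo (30 min, room temperature) measured after PGC/ERR cells had 18 h at 37 C with pinned compound (23 nL in DMSO). Cells had been seeded at 2,000 per well and pre-incubated 6 h.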
# [7] = biological target: Thyrotropin receptor (Homo sapiens) (UniProt P16473); test: qHTS assay to identify small molecule agonists of the thyroid stimulating hormone receptor (TSHR) signaling pathway (AID 1224843; calls by dose curve; also: nearly all actives have a fitted effect of over 45% in size)
# Procedure, shortened: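 Screening of the Tox21 10K collection used HEK293 cells engineered with TSHR at 800 cells per well. After a 30-min room-temperature compound exposure, HTRF cAMP reagents were added and fluorescence recorded 1 h later.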
# [8] = qHTS assay to identify small molecule agonists of the hypoxia (HIF-1) signaling pathway - cell viability counter screen (AID 1224844; calls by dose curve; also: nearly all actives have a fitted effect of over 50% in size)
# Procedure, shortened: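 Luminescent ATP content (CellTiter-Glo, 30 min, room temperature) served as the viability measure in HRE-bla ME-180 cells exposed to compounds for 17 hrs in low-serum medium (0.5% dialyzed FBS).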
# [9] = qHTS assay to identify small molecule agonists of H2AX (AID 1224845; active = well fitted activation curve with a large enough effect in the signal ratio in the repeat runs, not every such curve was filed as active; the % refers to the signal ratio)
# Procedure, shortened: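 Phospho-H2AX Ser139 measured by HTRF (ex 320 nm; em 665 and 620 nm) after 24 hr antibody incubation. Compounds, 15 concentrations, 0.76% DMSO, were applied to CHO-K1 cells for 3hr at 37C before lysis.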
# [10] = qHTS assay to identify small molecule antagonists of the estrogen related receptor (ERR) signaling pathway from Tox21 library (AID 1224848); also: nearly all actives have a fitted effect of over 50% in size
# Procedure, shortened: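 Antagonist-mode screen of the Tox21 10K library in an NTP-provided ERR reporter cell line; 18 h compound exposure at 37 C, luminescence measured with ONE-Glo.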
# [11] = qHTS assay to identify small molecule agonists of the estrogen related receptor (ERR) signaling pathway from Tox21 library (AID 1224849; calls by dose curve; also: nearly all actives have a fitted effect of over 15% in size); details: ERR reporter cell line, ONE-Glo luciferase, 18 h
# Procedure, shortened: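 We plated ERR reporter cells, waited 6 h, added compounds in DMSO by pin tool and incubated them 18 h at 37 C. ONE-Glo was then added and luminescence read after 30 min.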
# [12] = qHTS RealTime-Glo MT Cell Viability Assay in HepG2 cells - 24 hour (AID 1224867); also: nearly all actives have a fitted effect of over 50% in size
# Procedure, shortened: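 Viability was tracked continuously by NanoLuc luminescence from prosubstrate reduced by living HepG2 cells, at successive time points over 40 h of compound exposure. Cells with reagent were preincubated 5 h at 37 °C before compound addition.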
# [13] = qHTS RealTime-Glo MT Cell Viability Assay in HEK293 cells - 32 hour (AID 1224868)
# Procedure, shortened: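 Viability tracked continuously by luminescence as live cells reduce a prosubstrate for NanoLuc; HEK293 cells preincubated 5 h, compound-treated at 37 C, and read at 0, 8, 16, 24, 32 and 40 h.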
# [14] = A CellTox Green Cytotoxicity Assay to monitor cytotoxicity in HEK293 cells - 0 hour (AID 1224869); also: nearly all actives have a fitted effect of over 50% in size
# Procedure, shortened: (§1)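 Each value comes from one timepoint of a single continuous run in which HEK293 cells with CellTox Green were exposed to compound for up to 40 h at 37 C, dye fluorescence rising with cell death.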
# [15] = qHTS RealTime-Glo MT Cell Viability Assay in HepG2 cells - 40 hour (AID 1224870); also: nearly all actives have a fitted effect of over 50% in size
# Procedure, shortened: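 Real-time viability: cells seeded at 600 per well together with NanoLuc and cell-permeant prosubstrate, compounds added after 5 h incubation. Luminescence tracked at 0, 8, 16, 24, 32 and 40 h of exposure.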
# [16] = A CellTox Green Cytotoxicity Assay to monitor cytotoxicity in HEK293 cells - 40 hour (AID 1224871); also: nearly all actives have a fitted effect of over 45% in size
# Procedure, shortened: as §1
# [17] = qHTS assay to identify small molecule agonists of H2AX - cell viability counter screen (AID 1224847; calls by dose curve;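 also: wild-type CHO-K1 cells; top concentration of the series differs between compounds; nearly all actives have a fitted effect of over 30% in size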)
# Procedure, shortened: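 CHO-K1 cells plated overnight at 37C, then exposed 3 h at 37C to compounds at 15 concentrations (0.76% DMSO final). Viability by CellTiter-Glo luminescence after 30 min at room temperature.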
# [18] = biological target: Nuclear receptor subfamily 1 group I member 3 (Homo sapiens) (UniProt Q14994); test: qHTS assay to identify small molecule antagonists of the constitutive androstane receptor (CAR) signaling pathway (AID 1224838);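 also: HepG2 cells stably expressing hCAR with CYP2B6 luciferase reporter stimulated by CITCO; nearly all actives have a fitted effect of over 40% in size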
# Procedure, shortened: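 Quantitative HTS in double-stable HepG2-CYP2B6-hCAR cells. After 4 h plating, cells get compound (15 concentrations) and CITCO at 50 nM final, incubate 24 h at 37 C, then ONE-Glo luminescence is read.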
# [19] = biological target: Nuclear receptor subfamily 1 group I member 3 (Homo sapiens) (UniProt Q14994); test: qHTS assay to identify small molecule agonists of the constitutive androstane receptor (CAR) signaling pathway (AID 1224839);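 also: HepG2 cells stably carrying human CAR and a CYP2B6 luciferase reporter; nearly all actives have a fitted effect of over 15% in size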
# Procedure, shortened: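 HepG2 cells stably co-transfected with hCAR and a CYP2B6-2.2kb luciferase reporter; compounds at 15 concentrations with 0.75 uM PK11195 present. After 24 hr at 37 C, luciferase read by ONE-Glo luminescence.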
# [20] = qHTS assay to identify small molecule agonists of the hypoxia (HIF-1) signaling pathway (AID 1224846; active = well fitted activation curve with a large enough effect in the signal ratio in the repeat runs, not every such curve was filed as active; the % refers to the signal ratio)
# Procedure, shortened: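 Measured by blue/green FRET after loading CCF4-AM: beta-lactamase expressed from a hypoxia response element in ME-180 cells. Test agents were delivered in DMSO and left 17 hrs; cells had been plated 5 hrs earlier in low-serum (0.5% dialyzed FBS) medium.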
# Sequence of Thyrotropin receptor (Homo sapiens) (P16473 whole entry, looked up): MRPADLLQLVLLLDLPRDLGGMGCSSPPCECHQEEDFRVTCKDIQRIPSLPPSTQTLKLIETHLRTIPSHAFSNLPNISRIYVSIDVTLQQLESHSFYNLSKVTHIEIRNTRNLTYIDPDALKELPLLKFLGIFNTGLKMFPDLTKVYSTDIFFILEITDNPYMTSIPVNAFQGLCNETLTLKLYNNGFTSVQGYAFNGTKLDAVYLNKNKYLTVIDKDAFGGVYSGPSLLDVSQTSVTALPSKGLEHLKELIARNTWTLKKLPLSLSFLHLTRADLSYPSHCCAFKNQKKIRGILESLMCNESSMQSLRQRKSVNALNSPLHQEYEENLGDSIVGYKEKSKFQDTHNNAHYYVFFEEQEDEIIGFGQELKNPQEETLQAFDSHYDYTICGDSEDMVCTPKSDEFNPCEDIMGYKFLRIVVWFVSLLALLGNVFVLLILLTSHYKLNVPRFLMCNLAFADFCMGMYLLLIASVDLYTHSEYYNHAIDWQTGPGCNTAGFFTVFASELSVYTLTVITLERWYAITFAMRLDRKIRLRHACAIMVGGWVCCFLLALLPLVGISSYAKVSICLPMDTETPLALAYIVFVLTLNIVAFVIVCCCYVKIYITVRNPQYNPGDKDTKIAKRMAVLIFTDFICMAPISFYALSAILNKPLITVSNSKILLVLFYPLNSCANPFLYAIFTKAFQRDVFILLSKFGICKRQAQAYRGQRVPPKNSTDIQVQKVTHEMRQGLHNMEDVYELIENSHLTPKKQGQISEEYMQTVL
# Sequence of Nuclear receptor subfamily 1 group I member 3 (Homo sapiens) (Q14994 whole entry, looked up): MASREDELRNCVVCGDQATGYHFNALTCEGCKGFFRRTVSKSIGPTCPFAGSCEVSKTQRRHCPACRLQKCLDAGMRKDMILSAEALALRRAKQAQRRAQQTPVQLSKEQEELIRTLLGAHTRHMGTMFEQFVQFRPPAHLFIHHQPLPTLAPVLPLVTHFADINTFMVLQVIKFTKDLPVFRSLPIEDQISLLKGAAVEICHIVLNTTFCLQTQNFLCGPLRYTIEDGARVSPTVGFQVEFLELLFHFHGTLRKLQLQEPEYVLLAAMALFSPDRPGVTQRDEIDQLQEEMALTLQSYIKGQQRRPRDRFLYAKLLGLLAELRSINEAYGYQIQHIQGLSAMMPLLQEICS
# Sequence of Luciferin 4-monooxygenase (Photinus pyralis) (P08659 whole entry, looked up): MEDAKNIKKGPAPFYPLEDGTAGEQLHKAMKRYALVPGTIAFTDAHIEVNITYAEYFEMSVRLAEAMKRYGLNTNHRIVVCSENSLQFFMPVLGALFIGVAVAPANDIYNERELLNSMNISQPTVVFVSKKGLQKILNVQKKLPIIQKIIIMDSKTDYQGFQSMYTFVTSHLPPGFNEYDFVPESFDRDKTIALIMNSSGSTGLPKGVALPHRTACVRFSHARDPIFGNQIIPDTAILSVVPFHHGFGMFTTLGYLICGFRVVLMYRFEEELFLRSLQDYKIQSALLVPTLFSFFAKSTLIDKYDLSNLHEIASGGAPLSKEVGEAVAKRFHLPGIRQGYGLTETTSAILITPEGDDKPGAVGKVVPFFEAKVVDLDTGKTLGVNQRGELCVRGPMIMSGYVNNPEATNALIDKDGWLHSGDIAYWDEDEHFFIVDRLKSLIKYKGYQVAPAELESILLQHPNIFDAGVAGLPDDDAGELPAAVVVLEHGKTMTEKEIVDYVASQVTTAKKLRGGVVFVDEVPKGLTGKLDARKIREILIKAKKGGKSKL
structure (smiles),measurement,setting,value
CCOC(=O)C(C)(C)Oc1ccc(Cl)cc1,Potency,[1],inactive
same,Potency,[2],inactive
same,Potency,[3],inactive
same,Potency,[4],inactive
same,Potency,[5],inactive
same,Potency,[6],inactive
same,Potency,[7],inactive
same,Potency,[8],inactive
same,Potency,[9],inactive
same,Potency,[10],inactive
same,"activity change, positive = activation",[11]; at 42.5 µM (top of the series),1.46% (inactive)
same,"activity change, positive = activation",[11]; at 92.4 µM (top of the series),1.63% (inactive) and -0.349% (inactive)
same,outcome,[12],inactive
same,Potency,[13],inactive
same,Potency,[14],inactive
same,outcome,[15],inactive
same,Potency,[16],inactive
Cc1cnc(NC(=O)C2=C(O)c3ccccc3S(=O)(=O)N2C)s1,Potency,[1],31.8 µM (active) and 22.4 µM (active) and 34.7 µM (active)
same,Potency,[2],inactive
same,Potency,[3],inactive
same,Potency,[4],inactive
same,Potency,[8],inactive
same,Potency,[9],inactive
same,outcome,[12],inactive
same,Potency,[13],inactive
same,Potency,[14],inactive
same,outcome,[15],inactive
same,Potency,[16],inactive
OC[C@@H](O)[C@@H](O)[C@H](O)[C@H](O)CO,Potency,[1],inactive
same,Potency,[2],inactive
same,Potency,[3],inactive
same,Potency,[4],inactive
same,Potency,[5],inactive
same,Potency,[6],inactive
same,Potency,[7],inactive
same,Potency,[8],inactive
same,Potency,[9],inactive
same,Potency,[17],inactive
same,Potency,[10],inactive
same,"activity change, positive = activation",[11]; at 42.5 µM (top of the series),2.34% (inactive)
same,"activity change, positive = activation",[11]; at 92.4 µM (top of the series),1.3% (inactive) and 3.91% (inactive)
same,outcome,[12],inactive
same,Potency,[13],inactive
same,Potency,[14],inactive
same,outcome,[15],inactive
same,Potency,[16],inactive
C[C@]12C=CC(=O)C=C1CC[C@@H]1[C@@H]2C(=O)C[C@@]2(C)[C@H]1CC[C@]2(O)C(=O)CO,Potency,[1],inactive
same,Potency,[2],inactive
same,Potency,[3],inactive
same,Potency,[18],inactive
same,Potency,[4],inactive
same,Potency,[7],inactive
same,Potency,[8],inactive
same,Potency,[9],inactive
same,Potency,[17],inactive
same,outcome,[12],inactive
same,Potency,[13],inactive
same,Potency,[14],inactive
same,outcome,[15],inactive
same,Potency,[16],inactive
C=C(C)OC(C)=O,Potency,[1],inactive
same,Potency,[3],inactive
same,Potency,[18],inactive
same,Potency,[19],inactive
same,Potency,[4],inactive
same,Potency,[5],inactive
same,Potency,[6],inactive
same,Potency,[8],inactive
same,Potency,[9],inactive
same,outcome,[20],inactive
same,Potency,[17],inactive
same,Potency,[10],inactive
same,"activity change, positive = activation",[11]; at 92.4 µM (top of the series),4.28% (inactive) and 3.36% (inactive)
same,outcome,[12],inactive
same,Potency,[13],inactive
same,Potency,[14],inactive
same,outcome,[15],inactive
same,Potency,[16],inactive
NC(N)=NC(N)=NCCc1ccccc1,Potency,[1],inactive
same,Potency,[2],inactive
same,Potency,[3],inactive
same,Potency,[4],inactive
same,Potency,[7],inactive
same,Potency,[8],inactive
same,Potency,[9],inactive
same,outcome,[20],inactive
same,outcome,[12],inactive
same,Potency,[13],inactive
same,Potency,[14],inactive
same,outcome,[15],inactive
same,Potency,[16],inactive
O=c1cc[nH]c(=O)[nH]1,Potency,[1],inactive
same,Potency,[3],inactive
same,Potency,[18],inactive
same,Potency,[19],inactive
same,Potency,[4],inactive
same,Potency,[5],inactive
same,Potency,[6],inactive
same,Potency,[7],inactive
same,Potency,[8],inactive
same,Potency,[9],inactive
same,Potency,[10],inactive
same,"activity change, positive = activation",[11]; at 42.5 µM (top of the series),5.28% (inactive)
same,"activity change, positive = activation",[11]; at 92.4 µM (top of the series),0.687% (inactive)
same,outcome,[12],inactive
same,Potency,[13],inactive
same,Potency,[14],inactive
same,outcome,[15],inactive
same,Potency,[16],inactive
CC(=O)c1ccc(S(=O)(=O)NC(=O)NC2CCCCC2)cc1,Potency,[1],inactive
same,Potency,[3],inactive
same,Potency,[4],inactive
same,Potency,[8],inactive
same,Potency,[9],inactive
same,Potency,[17],inactive
same,outcome,[12],inactive
same,Potency,[13],inactive
same,Potency,[14],inactive
same,outcome,[15],inactive
same,Potency,[16],inactive
